High-throughput results (PubChem)
MCL1-BIM inh = inhibitors of MCL1 binding to BIM-BH3, primary screen, biochemical, fluorescence polarization; inhibition, % at 10.9 µM; Induced myeloid leukemia cell differentiation protein Mcl-1 (Homo sapiens), Q07820; AID 2057, 2009; GST-MCL1 / FITC-Bim-BH3 fluorescence polarization; 320,000 compounds, 0.68% hits;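 active means inhibition above the mean inhibition of all tested compounds plus 3 SD, set per campaign, cut at about 40% in these data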;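 further: 0% = DMSO wells and 100% = unlabeled Bim-BH3 peptide control; higher means more loss of mP so more displacement of Bim peptide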
Target sequence (Q07820 whole entry, looked up): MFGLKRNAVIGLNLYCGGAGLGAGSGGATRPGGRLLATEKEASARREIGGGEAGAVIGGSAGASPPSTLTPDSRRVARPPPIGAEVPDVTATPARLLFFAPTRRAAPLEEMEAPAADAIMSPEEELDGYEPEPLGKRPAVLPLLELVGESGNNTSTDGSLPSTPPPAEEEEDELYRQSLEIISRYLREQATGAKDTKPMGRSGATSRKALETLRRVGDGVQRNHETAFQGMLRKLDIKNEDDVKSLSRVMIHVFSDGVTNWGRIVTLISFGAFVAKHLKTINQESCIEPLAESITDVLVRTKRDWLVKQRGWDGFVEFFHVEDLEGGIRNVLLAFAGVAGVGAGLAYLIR
TNF death inh = inhibitors of TNF-alpha triggered necroptosis, primary screen, cell-based, Jurkat FADD-/-, single concentration | Jurkat FADD-/- TNF necroptosis rescue, ATP luminescence, 24 h; 0 = TNF only, 100 = no-TNF cells | AID 463075, 2010 | 220,000 compounds, 0.068% hits | activation (protection from cell death), % at 10 µM;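 active means activation, meaning protection from cell death, of at least 50% relative to plate controls; inactive means activation below 50%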;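 further: necroptosis triggered by 40 ng/mL TNF-alpha added together with compound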
Mcl-1 Bim block = inhibitors of Bim peptide binding to Mcl-1, primary screen, biochemical, bead-based flow cytometry, multiplex; Bim peptide-Mcl-1 binding; AID 1009, 2008; Induced myeloid leukemia cell differentiation protein Mcl-1 (Homo sapiens), Q07820; 190,000 compounds, 0.1% hits; inhibition, % at 10 µM; in the data active means inhibition above about 40%;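 further: 0% = no compound tracer wells and 100% = peptide blocker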
zVAD death inh = inhibitors of zVAD-triggered necroptosis, primary screen, L929 cells; L929 zVAD necroptosis rescue, ATP luminescence, 24 h; with zVAD 60 µM; viability rescue, % at 10 µM; 220,000 compounds, 0.38% hits;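 active means activation, scaled between plate controls, above about 75%, limit read from the data; inactive means activation under that limit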;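 further: 0% = zVAD with DMSO and 100% = DMSO alone without zVAD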
Mcl1 Bid PPI = Mcl-1/Bid binding inhibitors, primary screen, biochemical, TR-FRET, 1536-well; Induced myeloid leukemia cell differentiation protein Mcl-1 (Homo sapiens), Q07820; TR-FRET Mcl-1/Bid-Dy647 peptide binding; inhibition, % at 21.7 µM; 220,000 compounds, 0.97% hits; AID 1021, 2008;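 active means compounds that cut the binding signal by more than half at the single screening dose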;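 further: His-tagged Mcl-1 with europium anti-His antibody binding Bid BH3 peptide; 0% = Mcl-1 plus peptide wells and 100% = peptide-only wells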
Mcl1-Noxa inh = Mcl-1/Noxa binding inhibitors, primary screen, biochemical, TR-FRET, 1536-well | TR-FRET Mcl-1/Noxa peptide binding, 2 h | 220,000 compounds, 1.5% hits | Induced myeloid leukemia cell differentiation protein Mcl-1 (Homo sapiens), Q07820 | inhibition, % at 21.7 µM | AID 1022, 2008;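 active means compounds that cut the protein-peptide binding signal by more than 50% relative to plate controls in a single-dose test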;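 further: His-tagged Mcl-1 with rhodamine Noxa BH3 peptide and terbium anti-His antibody; 0% = Mcl-1 plus Noxa peptide wells and 100% = peptide-only wells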
Starred values were filed as active, the others as inactive. A selection: hits, their analogues and other compounds. The true share with any hit is near 2.4%.

`O=C(NCCOc1ccccc1)C1Nc2ccc(OC(F)(F)F)cc2C2C=CCC12` (stereo not drawn) gave MCL1-BIM inh 7.2.
N=c1c[n+](N2CCOCC2)[n-]o1 was read as MCL1-BIM inh 0.1, TNF death inh 0.4, Mcl-1 Bim block 0.0, zVAD death inh 2.6, Mcl1 Bid PPI 56.2* and Mcl1-Noxa inh 7.3.
`COc1cc(/C=C2\C(=O)N(c3ccc(NC(C)=O)cc3)N=C2c2ccccc2)ccc1O` gave MCL1-BIM inh 5.3, TNF death inh -3.5, Mcl-1 Bim block -1.0, zVAD death inh 2.2, Mcl1 Bid PPI -15.8 and Mcl1-Noxa inh 58.3*.
Screening COc1cc(/C=C2/S/C(=N/S(=O)(=O)c3ccccc3)NC2=O)c([N+](=O)[O-])cc1OC returned MCL1-BIM inh 46.2*, TNF death inh 0.5, Mcl-1 Bim block 0.0, zVAD death inh 0.6, Mcl1 Bid PPI 20.8 and Mcl1-Noxa inh 29.4.
`CCC(=O)Nc1cc(C)c(NC(=O)CCc2ccccc2)cn1` gave MCL1-BIM inh 43.7*, TNF death inh 0.5, Mcl-1 Bim block 1.0, zVAD death inh 1.3, Mcl1 Bid PPI -22.9 and Mcl1-Noxa inh -10.9.
N#Cc1c(Cl)nc(N/N=C/c2ccccc2)c(Cl)c1Cl was read as MCL1-BIM inh 4.2, TNF death inh -12.4, Mcl-1 Bim block -4.0, zVAD death inh 8.6, Mcl1 Bid PPI 2.4 and Mcl1-Noxa inh 41.4.
COc1ccc(C(=O)NCCc2cnc[nH]2)cc1OC was read as MCL1-BIM inh 0.8.
Screening O=C(N=Nc1c(O)[nH]c2ccc(Br)cc12)c1cc(-c2cccs2)nc2ccccc12 returned TNF death inh 0.3, Mcl-1 Bim block -2.0, zVAD death inh 2.4, Mcl1 Bid PPI 75.2* and Mcl1-Noxa inh 68.2*.
C[C@H](NC(=O)OC(C)(C)C)C(=O)N/N=C/c1ccc2nccnc2c1 was read as MCL1-BIM inh 2.4, TNF death inh -4.6, zVAD death inh 3.6, Mcl1 Bid PPI -12.6 and Mcl1-Noxa inh -6.0.
For CCN1/C(=C/c2cc[n+](C)cc2)C=Cc2cc(C)ccc21 the results were MCL1-BIM inh -35.2, TNF death inh -3.1, Mcl-1 Bim block -1.0, zVAD death inh 0.3, Mcl1 Bid PPI -57.0 and Mcl1-Noxa inh 56.0*.
`NC(=O)COC(=O)c1cc(-c2ccco2)nc2ccccc12` gave MCL1-BIM inh 25.0, TNF death inh 0.2, zVAD death inh 0.9, Mcl1 Bid PPI 9.4 and Mcl1-Noxa inh 60.7*.
For COc1ccc2cc3cc(C(=O)NCc4ccco4)oc3nc2c1 the results were MCL1-BIM inh 4.1, TNF death inh -0.3, Mcl-1 Bim block -2.0, zVAD death inh -1.2, Mcl1 Bid PPI -6.1 and Mcl1-Noxa inh 40.2.
`CC(=O)c1c(O)c2ccccc2n(C)c1=O` gave MCL1-BIM inh -1.9, TNF death inh -0.6, Mcl-1 Bim block 0.0, zVAD death inh -0.2, Mcl1 Bid PPI -21.1 and Mcl1-Noxa inh 51.4*.
`Cc1cc(=O)n2[nH]c(-c3ccsc3-n3c(C)ccc3C)cc2n1` gave MCL1-BIM inh 28.4, TNF death inh -1.4, zVAD death inh -0.4, Mcl1 Bid PPI -87.1 and Mcl1-Noxa inh 96.6*.
For COc1ccc(-c2csc(NC(=S)NC(=O)c3cccs3)n2)cc1Br the results were MCL1-BIM inh 1.1, TNF death inh -7.2, zVAD death inh 0.8, Mcl1 Bid PPI 2.6 and Mcl1-Noxa inh 14.7.
Screening CN(CCc1ccccn1)C(=O)CC1C(=O)NCCN1Cc1cccc(F)c1 (stereo not drawn) returned MCL1-BIM inh 27.1.
`O=[N+]([O-])c1cccc(S(=O)(=O)Nc2nc3ccccc3nc2Nc2cccc(S(=O)(=O)N3CCCCC3)c2)c1` gave TNF death inh 1.7, Mcl-1 Bim block -8.0, zVAD death inh 0.1, Mcl1 Bid PPI 98.8* and Mcl1-Noxa inh 73.4*.
CSc1cccc(NC(=O)CN(C)S(=O)(=O)c2ccc(F)cc2)c1 was read as MCL1-BIM inh -4.3, TNF death inh -0.6, Mcl-1 Bim block -2.0, zVAD death inh -0.6, Mcl1 Bid PPI 1.3 and Mcl1-Noxa inh -2.6.
COC(=O)CSc1nc(N2CCOCC2)c2c(c1C#N)CCCC2 was read as MCL1-BIM inh -1.5, TNF death inh 1.2, zVAD death inh 0.0, Mcl1 Bid PPI -18.7 and Mcl1-Noxa inh 18.2.
`CCOC(=O)Cn1c(=O)oc2cc(S(=O)(=O)Nc3ccc(N(CC)CC)cc3C)ccc21` gave MCL1-BIM inh 4.4, TNF death inh -6.3, Mcl-1 Bim block -2.0, zVAD death inh -0.4, Mcl1 Bid PPI -11.5 and Mcl1-Noxa inh 53.9*.
